High-throughput results from PubChem.
In the library only some 19% were active in any assay of this set; here they are far more common.
AMA1 RON2 block: qHTS for Inhibitors of AMA1-RON; Towards Development of Antimalarial Drug Lead: Primary Screen; AID 720542, 2013; AlphaScreen AMA1-biotinylated RON2 peptide binding; actives 0.2% (n = 360,000); Potency, µM (titrated, usually from 58.2 µM), inactives show top-dose activity change, negative = inhibition, actives largely listed as inhibitors; Plasmodium falciparum AMA1 (3D7) - RON2 peptide interaction;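 further: potency means the concentration at half of the fitted maximal effect; 0% = vehicle wells and -100% = peptide control; nearly all actives have a fitted effect of over 45% in size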
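AMA1 (3D7) with his tag at 25 nM final met compounds first, then biotinylated RON2 peptide at 25 nM; detection used donor plus acceptor beads, 10 µg/mL apiece, read by AlphaScreen after 30 min at room temperature.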
CHX counter: Cycloheximide Counterscreen for Small Molecule Inhibitors of Shiga Toxin | max response, % | AID 2314, 2010 | actives 12% (n = 300,000) | cell reporter, cycloheximide protein synthesis inhibition counterscreen; in the data active means max response mostly above about 13%, no sharp cut-off; inactive means mostly below about 14%; further: read at 38.3 µM for the half of the compounds with a filed dose; 0% is about no effect
Pf growth 96h: Primary qHTS for delayed death inhibitors of the malarial parasite plastid, 96 hour incubation | P. falciparum luciferase reporter growth, 96 h | Potency, µM (series often up to 28.7 µM), without a hit: top-dose activity change, negative = inhibition, actives largely listed as inhibitors | actives 6.9% (n = 320,000) | AID 504834, 2011; further: potency means the concentration at half of the fitted maximal effect; on the % scale 0 is the no-effect control and ±100 the full control effect
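96 h incubation, 37 C, 5% CO2, of luciferase-reporter P. falciparum-infected RBCs (2% hematocrit, 0.05% parasitemia final) with test compounds; endpoint luminescence.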
Shiga toxin inh: A qHTS for Small Molecule Inhibitors of Shiga Toxin. Vero cells, Shiga toxin protein synthesis inhibition reporter. actives 9.2% (n = 290,000). inhibition, % at 38.7 µM; in the data active means inhibition mostly above about 28%, no sharp cut-off; inactive means mostly below about 43%; further: 0% is about no effect
SARS PLP yeast: qHTS of Yeast-based Assay for SARS-CoV PLP | Potency, µM (highest dose often 32.9 µM), for inactives: top-dose activity, positive = growth rescue, most hits filed as activators | actives 0.19% (n = 330,000) | S. cerevisiae expressing SARS-CoV PLpro, growth rescue; calls by dose curve; further: potency means the concentration at half of the fitted maximal effect; 0% is about no effect; nearly all actives have a fitted effect of over 55% in size
Pf growth 48h: Primary qHTS for delayed death inhibitors of the malarial parasite plastid, 48 hour incubation; P. falciparum luciferase growth in erythrocytes, 48 h; Potency, µM (series often up to 28.7 µM), for the others: at the highest dose activity change, negative = inhibition, usual class: inhibitors; actives 5.9% (n = 310,000); AID 504832, 2011; further: potency means the concentration at half of the fitted maximal effect; on the % scale 0 is the no-effect control and ±100 the full control effect
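Erythrocytes infected with P. falciparum carrying an integrated firefly luciferase reporter (2% hematocrit, 0.1% parasitemia final) were exposed to compounds in RPMI 1640 with 0.5% Albumax at 37 C, 5% CO2. Growth inhibition was scored as reduced luminescence.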
Starred values were filed as active, the others as inactive; i = inactive; ? = inconclusive; . = no result given; + = active, no number. Unless noted, the call rests on the fitted dose curve; in most records, active means well fitted curve in the direction sought with a large enough effect; inconclusive means small, poorly fitted or top-dose-only effect, or another doubt; inactive means no such curve, though single readings can be large; an effect the other way counts as inactive or inconclusive.

SMILES	AMA1 RON2 block	CHX counter	Pf growth 96h	Shiga toxin inh	SARS PLP yeast	Pf growth 48h
Cc1ccc([C@H]2C[C@H](O)[C@@H](n3cc(-c4ccc(F)cc4)nn3)CN2C(=O)C2CCCCC2)cc1	-5%	.	.	.	.	.
C[C@@H]1CN([C@H](C)CO)S(=O)(=O)c2ccc(C#CCN(C)C)cc2O[C@@H]1CN(C)Cc1ccccc1F	-4%	.	.	.	.	.
CCn1c(C)nc2cc(C(=O)NNC(=S)Nc3ccccc3OC)ccc21	76%	20*	62%	33*	0%	113%
O=C(NCCCN1CCc2ccccc2C1)Nc1ccc(Br)cc1	-8%	23*	?	-9	3%	.
CCN(CC)C(=O)CCc1nnc(Cc2cccc(C(F)(F)F)c2)o1	-3%	5	17%	-11	0%	34%
Cc1nc(Cl)c2c(n1)NC1=C(O2)C(=O)CCC1	8%	21*	2%	19	-9%	19%
Cc1cc(Cl)ccc1NC(=S)NCCc1ccc(Cl)cc1	81%	9.5*	?	52	-18%	?
O=C(C1=C[C@H](c2csc3ccccc23)C[C@H](OCc2ccc(CO)cc2)O1)N1CCOCC1	-1%	-2	?	-13	-1%	-25%
CC1Cc2c([nH]c3ccccc23)C(=O)N1 (stereo not drawn)	2%	5	9.3µM*	13	-4%	9%
CCCOc1ccc(N2C(=O)CC(N(O)c3ccccc3)C2=O)cc1 (stereo not drawn)	-14%	20	47%	113*	-1%	51%
O=C1CCC(C(=O)OCC(=O)Nc2ccc(SC(F)F)cc2)=NN1	1%	.	.	.	.	.
Cc1ccc(-c2nnc(N3CCCCC3)c3ccccc23)cc1S(=O)(=O)NCC1CCCO1 (stereo not drawn)	-9%	1	.	-27	1%	4.7µM*
Cc1ccsc1/C=N/NC(=O)C(O)c1ccccc1 (stereo not drawn)	-4%	9.6*	-14%	12	.	16%
O=C(NCC1CCCO1)Nc1ccccc1 (stereo not drawn)	6%	-1	43%	-1	-9%	.
COc1cc(/C=N/NC(=O)c2cc3ccccc3[nH]2)ccc1O	17%	7	?	14	15%	?
CC(C)n1nc(C(=O)Nc2cccc(S(=O)(=O)N3CCOCC3)c2)c2ccccc2c1=O	-2%	.	10µM*	.	-1%	?
C=CCn1cc(C(=O)OCC)c(=O)c2cc(F)c(F)cc21	-6%	-3	-1%	16	1%	-10%
CCN(CC)C(=O)CCn1nc(-c2ccc(C)cc2)c2ccccc2c1=O	-12%	1	-2%	-3	0%	7.4µM*
O=C(NC1=NCCS1)C1Cc2ccccc2CN1C(=O)c1ccccc1 (stereo not drawn)	30%	28*	?	84*	0%	13%
C[C@@H](C(=O)Nc1ccc2ccccc2c1)[C@H]1C[C@]1(C)[C@H](NC(=O)c1cnccn1)c1ccccc1	-3%	-1	1.5µM*	-14	-3%	2.9µM*
COc1cc(Cl)ccc1OCc1cc(C(=O)N2CCCCCC2)no1	-3%	32*	?	74*	-8%	3%
COc1ccc2cc(C(c3nnnn3C(C)(C)C)N3CCSCC3)c(=O)[nH]c2c1 (stereo not drawn)	-8%	-6	-3%	-27	1%	12µM*
COc1ccc(/C=C/C(O)=C2/C(=O)NC3(C)CC2c2ccccc2O3)c(OC)c1OC (stereo not drawn)	7%	6	-15%	-17	3%	?
Cc1cc(C)cc(NC(=O)COC(=O)CN=C2NS(=O)(=O)c3ccccc32)c1	-10%	-5	0%	-12	-1%	39%
Clc1ccc(-c2nc3ncccn3c2Nc2ccc3c(c2)OCO3)cc1	0%	29	4.1µM*	-3	8%	4.1µM*
CCC(=O)N(CCC(c1ccccc1)c1ccco1)Cc1cccs1 (stereo not drawn)	?	1	?	-3	-1%	?
COc1ccc(OC)c(S(=O)(=O)NC(C)c2cnn(-c3ccccn3)c2C)c1 (stereo not drawn)	-2%	-1	15µM*	-25	6%	7%
COCCNC(=O)C1(C)CCCN(C(=O)c2ccc3c(c2)OCO3)C1 (stereo not drawn)	1%	.	.	.	.	.
C=C(C)COc1ccc(-c2[nH]ncc2Oc2ccccc2OCC)c(O)c1	110%	9	1.2µM*	26	-21%	1.3µM*
